Our source for the Potency values is PubChem BioAssay (Tox21).

Values without a mark were called inactive. Results filed as inconclusive are left out. Calls of active or inactive are those of the source. Unless noted, the call rests on the fitted dose curve; in most records, active means well fitted curve in the direction sought with a large enough effect in the repeat runs; inconclusive means weak or mixed curves; inactive means no such curve, though single readings can be large; an effect the other way counts as inactive or inconclusive.

Experiment [1] is described as follows: qHTS assay for small molecules that induce genotoxicity in human embryonic kidney cells expressing luciferase-tagged ATAD5 (AID 651632). Further: nearly all actives have a fitted effect of over 15% in size. A digest of the protocol:
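Cells were seeded at 2,000 per well, dosed with compound, and incubated 16 hr at 37C in 5% CO2. Luciferase activity was then quantified after a 30 min room-temperature incubation with Amplite.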
A general note: qHTS replaces the single test concentration by a dilution series.

Experiment [2] in a line: qHTS assay for small molecule agonists of the p53 signaling pathway - cell viability (AID 651633; calls by dose curve; further: nearly all actives have a fitted effect of over 30% in size; further: potency means the concentration at half of the fitted maximal effect). A digest of the protocol: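 p53RE-bla cells, seeded at 4,000 per well and rested 5 h at 37 C/5% CO2, received compounds in DMSO for 16 h at 37 C. CellTiter-Glo was then added, and luminescence was read after 30 min at room temperature to gauge cytotoxicity.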
The nature of experiment [3]: qHTS assay for small molecules that induce genotoxicity in human embryonic kidney cells expressing luciferase-tagged ATAD5 - cell viability (AID 651634; calls by dose curve; further: nearly all actives have a fitted effect of over 25% in size; further: potency means the concentration at half of the fitted maximal effect). Summed up:
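Cells (HEK293T, luciferase-tagged ATAD5) are seeded at 2,000 per well, dosed with compound or DMSO vehicle, and incubated 15.5 hr at 37C and 5% CO2. CellTiter-Fluor is added for 30 min before fluorescence is measured.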

Experiment [4] can be described thus: qHTS assay for small molecule disruptors of the mitochondrial membrane potential (AID 720635). Further: potency means the concentration at half of the fitted maximal effect. A digest of the protocol:
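HepG2 cells (2,000/well) attached overnight at 37C, then took compound for 1 hr at 37C, 5% CO2. Mito-MPS dye was added for 30 min; fluorescence was read at 490/535 nm (monomers) and 540/590 nm (aggregates).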

Experiment [5] in a line: qHTS assay to test for compound auto fluorescence at 590 nm (red) in HepG2 cells (AID 720674). Summed up: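 Rose Bengal sodium served as the red fluorophore standard. HepG2 monolayers (overnight attachment, MEM with 10% FBS) were exposed to test compounds for 1 hr at 37 C and read at Ex 540/Em 590 nm.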
A short description of experiment [6]: qHTS assay to test for compound auto fluorescence at 535 nm (green) in HepG2 cells (AID 720675).
Experiment [7] is described as follows: qHTS assay to test for compound auto fluorescence at 460 nm (blue) in HEK293 cells (AID 720678). Summed up: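 HEK293 cells (2,000 per well, medium with 10% dialyzed FBS) attached for 4-5 hr at 37C, then received compound and stood overnight at 37C, 5% CO2. Blue fluorescence was read at Ex/Em 405/460 nm and expressed relative to triamterene.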
Experiment [8] is described as follows: qHTS assay to test for compound auto fluorescence at 590 nm (red) in HEK293 cells (AID 720679). A digest of the protocol: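 HEK293 cells (2,000/well, medium with 10% dialyzed FBS) attached for 4-5 hr at 37C, received 23 nL compound and were incubated overnight at 37C, 5% CO2. Red fluorescence was then read at 540/590nm Ex/Em, referenced to Rose Bengal sodium.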

A short description of experiment [9]: qHTS assay to test for compound auto fluorescence at 535 nm (green) in HEK293 cells (AID 720680).
The nature of experiment [10]: qHTS assay to test for compound auto fluorescence at 460 nm (blue) in HEK293 cell free culture (AID 720681). A digest of the protocol: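 Test compounds were pinned into cell-free culture medium (DMEM with 10% FBS) and fluorescence was read directly at Ex/Em 405/460 nm. Signals were expressed as fluorescence equivalents of triamterene, with DMSO vehicle as control.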

Experiment [11] can be described thus: qHTS assay to test for compound auto fluorescence at 535 nm (green) in HEK293 cell free culture (AID 720682). Summed up: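 Measurement is a direct plate read of green fluorescence (485 nm in, 535 nm out) after compound addition to serum-supplemented DMEM lacking cells, with fluorescein used to express intensities.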
A short description of experiment [12]: qHTS assay to test for compound auto fluorescence at 590 nm (red) in HEK293 cell free culture (AID 720683). A digest of the protocol: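 Tox21 10K library compounds were pinned into cell-free DMEM with 10% FBS and fluorescence was read at excitation 540 nm. Activity is expressed as Rose Bengal sodium equivalency.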
Experiment [13] in a line: qHTS assay to test for compound auto fluorescence at 590 nm (red) in HepG2 cell free culture (AID 720684). Summed up:
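Ex 540 / Em 590 nm read of compound in cell-free MEM (10% FBS). Rose Bengal sodium reference.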

The nature of experiment [14]: qHTS assay to test for compound auto fluorescence at 460 nm (blue) in HepG2 cell free culture (AID 720685). Summed up: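 Cell-free plates of MEM plus 10% FBS received 23 nL compound or DMSO vehicle; blue-channel (405/460 nm) intensity scored against triamterene as reference fluorophore.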
Experiment [15] is described as follows: qHTS assay to test for compound auto fluorescence at 535 nm (green) in HepG2 cell free culture (AID 720686).
The nature of experiment [16]: qHTS assay to test for compound auto fluorescence at 460 nm (blue) in HepG2 cells (AID 720687). A digest of the protocol: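 Cells (2,000/well in MEM with 10% FBS) attached overnight at 37 C, then were exposed to compound or DMSO for 1 hr at 37 C, 5% CO2. Fluorescence read at Ex/Em 405/460 nm, expressed as triamterene-equivalent signal.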
Experiment [17] is described as follows: qHTS assay for small molecule disruptors of the mitochondrial membrane potential - cell viability (AID 720634; calls by dose curve;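 further: human HepG2 liver cancer cells; nearly all actives have a fitted effect of over 20% in size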). Summed up: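 Cytotoxicity was measured by ATP quantitation in HepG2 wells that had first been treated with compound for 1 hr and stained with m-MPI dye; CellTiter-Glo incubation was 30 min at room temperature.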
In experiment [18] the target is Glucocorticoid receptor (Homo sapiens) (UniProt P04150). Briefly: qHTS assay to identify small molecule agonists of the glucocorticoid receptor (GR) signaling pathway (AID 720691; active means well fitted activation curve with a large enough effect in the signal ratio in the repeat runs, not every such curve was filed as active; the % refers to the signal ratio). As to conditions: GR-bla HeLa, beta-lactamase reporter ratio, 18 h; activation: at 62.4 µM (top of the series). Summed up: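 Steps: seed GR-bla HeLa cells, incubate 4 h at 37 C/5% CO2; pin-transfer DMSO-dissolved compounds; incubate 18 h at 37 C; add LiveBLAzer B/G FRET substrate; after 2 h at room temperature, measure fluorescence.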

Experiment [19] has the same target. Briefly: qHTS assay to identify small molecule antagonists of the glucocorticoid receptor (GR) signaling pathway (AID 720692; active means well fitted inhibition curve with a large enough effect in the signal ratio in the repeat runs, not every such curve was filed as active; the % refers to the signal ratio; further: potency means the concentration at half of the fitted maximal effect). Summed up:
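Antagonism was scored as loss of dexamethasone-driven (5 nM final) reporter signal in HeLa cells bearing a glucocorticoid response element–beta-lactamase construct, after 18 h compound exposure at 37 C and 2 h FRET substrate loading.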

Sequence of Glucocorticoid receptor (Homo sapiens) (P04150 whole entry, looked up): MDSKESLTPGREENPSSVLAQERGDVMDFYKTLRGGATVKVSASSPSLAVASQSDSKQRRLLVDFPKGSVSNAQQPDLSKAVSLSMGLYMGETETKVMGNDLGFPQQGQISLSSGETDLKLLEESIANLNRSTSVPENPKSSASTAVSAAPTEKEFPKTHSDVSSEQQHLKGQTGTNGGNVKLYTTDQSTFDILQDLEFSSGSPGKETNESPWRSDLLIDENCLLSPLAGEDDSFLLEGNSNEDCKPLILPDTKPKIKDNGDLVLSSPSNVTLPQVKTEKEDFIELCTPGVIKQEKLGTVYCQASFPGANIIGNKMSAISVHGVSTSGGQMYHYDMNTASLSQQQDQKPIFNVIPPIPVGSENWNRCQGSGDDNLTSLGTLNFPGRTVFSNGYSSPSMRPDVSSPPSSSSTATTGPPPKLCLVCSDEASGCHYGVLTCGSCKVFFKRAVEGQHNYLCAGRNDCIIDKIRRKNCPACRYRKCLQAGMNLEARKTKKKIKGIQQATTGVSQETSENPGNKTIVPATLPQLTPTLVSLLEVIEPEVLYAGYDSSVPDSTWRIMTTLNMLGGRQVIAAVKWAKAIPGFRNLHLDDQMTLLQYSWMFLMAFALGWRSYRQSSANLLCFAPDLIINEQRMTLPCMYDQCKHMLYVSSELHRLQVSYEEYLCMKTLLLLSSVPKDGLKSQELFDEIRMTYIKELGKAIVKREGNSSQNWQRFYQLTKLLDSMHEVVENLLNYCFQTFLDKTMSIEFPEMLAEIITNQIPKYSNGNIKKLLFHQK

On to `COCC(=O)O[C@]1(CCN(C)CCCc2nc3ccccc3[nH]2)CCc2cc(F)ccc2[C@@H]1C(C)C`, for which the Potency entry in [1], in experiment [5], in experiment [6], in experiment [7], in experiment [8] and in [9] was “inactive” throughout. Also, the Potency result in experiment [10], in [11], in experiment [12], in [13], in [14] and in experiment [15] was “inactive” each time. The Potency result in experiment [16] was “inactive”. Further, the Potency in [2] was 11.9 µM (active); in experiment [3], 10.6 µM (active); in experiment [4], 3.35 µM (active).
Consider `CN(C)CCOC(c1ccccc1)c1ccccc1` (tested in a mixture with another compound), for which the Potency result in experiment [1], in experiment [2], in experiment [3], in experiment [17], in experiment [5] and in [6] was “inactive” throughout. Besides, the Potency entry in [7], in experiment [8], in [9], in experiment [10], in [11] and in experiment [12] was “inactive” in each case. For the same compound, the Potency entry in experiment [13], in experiment [14], in [15], in experiment [16] and in [18] was “inactive” in each case.
For `CCCCCCCC/C=C/CCCOC(C)=O`, the Potency entry in experiment [1], in [2], in experiment [3], in experiment [17], in experiment [5] and in [6] was “inactive” in each case. The Potency entry in [7], in experiment [8], in [9], in experiment [10], in experiment [11] and in experiment [12] was “inactive” each time. The Potency result in experiment [13], in experiment [14], in experiment [15], in [16] and in experiment [18] was “inactive” each time.
For the compound `CC(C)(C)c1cc(/C=C2\SC(=N)NC2=O)cc(C(C)(C)C)c1O`, the Potency result in experiment [1], in experiment [17], in [5], in [6], in experiment [7] and in experiment [8] was “inactive” in each case. Besides, the Potency entry in experiment [9], in [10], in experiment [11], in experiment [12], in [13] and in experiment [14] was “inactive” in each case. Moreover, the Potency entry in experiment [15] and in experiment [16] was “inactive” each time. Also, the Potency in [2] was 68.6 µM (active); in experiment [4], 12.2 µM (active).
Consider `CC(C)OC(=O)c1cc(C(=O)OC(C)C)cc([N+](=O)[O-])c1`, for which the Potency entry in experiment [1], in [2], in [3], in experiment [5], in experiment [6] and in [7] was “inactive” throughout. For the same compound, the Potency entry in experiment [9], in experiment [10], in experiment [11], in experiment [12], in [13] and in [14] was “inactive” each time. In addition, the Potency result in experiment [15], in experiment [16] and in experiment [18] was “inactive” throughout.
As to `Brc1ccccc1-c1ccccc1`, the Potency entry in experiment [1], in experiment [2], in experiment [3], in experiment [5], in [6] and in experiment [7] was “inactive” each time. For the same compound, the Potency entry in experiment [9], in experiment [10], in experiment [11], in experiment [12], in experiment [13] and in experiment [14] was “inactive” each time. The Potency result in [15], in experiment [16] and in experiment [18] was “inactive” each time. In addition, the Potency in experiment [4] is 51.6 µM (active).
For the compound `CCCCCCC(C)Nc1ccc(Nc2ccccc2)cc1` (stereo not given), the Potency result in experiment [1], in [3], in experiment [5], in experiment [6], in experiment [7] and in experiment [8] was “inactive” each time. The Potency entry in experiment [9], in [10], in experiment [11], in [12], in experiment [13] and in experiment [14] was “inactive” in each case. In addition, the Potency result in experiment [15] and in experiment [16] was “inactive” throughout. Also, the Potency was 54.5 µM (active) in [2], 30.6 µM (active) in experiment [4] and 43.6 µM (active) in experiment [19].
Regarding `CCCSS/C(CCO)=C(\C)N(C=O)Cc1cnc(C)nc1N`, the Potency entry in [1], in [2], in experiment [3], in experiment [17], in experiment [4] and in [6] was “inactive” throughout. For the same compound, the Potency entry in experiment [7], in experiment [8], in [9], in experiment [10], in [11] and in experiment [12] was “inactive” throughout. Further, the Potency entry in experiment [13], in experiment [14], in experiment [15] and in experiment [16] was “inactive” throughout.
Regarding `CC(NCCC(c1ccccc1)c1ccccc1)c1ccccc1` (stereo not given), the Potency entry in [1], in [5], in experiment [6], in experiment [7], in [8] and in [9] was “inactive” in each case. The Potency entry in experiment [10], in [11], in experiment [12], in experiment [13], in experiment [14] and in experiment [15] was “inactive” throughout. In addition, in [16], the Potency entry was “inactive”. In addition, the Potency in experiment [2] is 29.8 µM (active); in [4], 8.8 µM (active).
Turning to `CCO[Si](CCCSSSSCCC[Si](OCC)(OCC)OCC)(OCC)OCC`, the Potency result in experiment [1], in experiment [3], in experiment [17], in experiment [6], in [7] and in experiment [9] was “inactive” each time. In addition, the Potency result in experiment [10], in experiment [11], in experiment [12], in experiment [13], in experiment [14] and in experiment [15] was “inactive” in each case. For the same compound, the Potency result in experiment [16], in experiment [18] and in experiment [19] was “inactive” each time.
